# High-throughput results as filed in PubChem BioAssay.
# The list is not random: actives were taken first. Their share in the collection is about 0.92%.
# MEP2-GFP yeast – modulators of TOR pathway MEP2-GFP in S. cerevisiae; S. cerevisiae MEP2-GFP strain, flow cytometry GFP, 3 h; 100% = DMSO control level; GFP response vs DMSO, % at 10 µM; AID 2016; actives 0.51% (n = 330,000);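 active means GFP response versus DMSO above a set limit, roughly screen mean plus 3 SD, cut at about 180% in these data; inconclusive means fewer than 70 cells counted for a yeast strain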;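 further: median GFP fluorescence of the barcode-gated MEP2-GFP cells per well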
# AGP1-GFP MLPCN – yeast TOR pathway AGP1-GFP modulation. GFP response vs DMSO, % at 10 µM. AID 2066. actives 0.02% (n = 320,000). S. cerevisiae AGP1-GFP multiplex flow cytometry, 3 h; GFP as percent of DMSO wells;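 active means GFP response relative to DMSO above a set limit, near screen average plus 3 SD, cut at about 150% in these data; inconclusive means fewer than 70 cells counted for the yeast strain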;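 further: median GFP channel fluorescence of the gated AGP1 strain per well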
# CIT2 TOR yeast – modulators of TOR pathway CIT2-GFP in S. cerevisiae; S. cerevisiae CIT2-GFP strain, flow cytometry, 3 h; 100 means same as DMSO wells; GFP response vs DMSO, % at 10 µM; actives 0.065% (n = 320,000); AID 2029;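 active means GFP response relative to DMSO above a set limit, near the screen mean plus 3 SD, cut at about 150% in these data; inconclusive means Fewer than 70 cells measured for a yeast strain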;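 further: ratio of well median GFP fluorescence to mean of DMSO wells on the plate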
# RPL19A TOR yeast – yeast TOR pathway RPL19A-GFP modulation. S. cerevisiae RPL19A-GFP strain, flow cytometry, 3 h; hits give low values. percent response vs DMSO, % at 10 µM. actives 0.3% (n = 330,000). AID 2025;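 active means percent response vs DMSO below 50%; inconclusive means fewer than 70 events counted for the yeast strain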;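 further: median channel GFP fluorescence of the barcoded RPL19A-GFP strain; ratio of sample median GFP to plate DMSO average so 100% = DMSO; lower means less RPL19A-GFP as with rapamycin TOR inhibition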
# LAP4 TOR yeast – yeast TOR pathway LAP4-GFP modulation. S. cerevisiae LAP4-GFP multiplex, flow cytometry GFP, 3 h; median GFP as percent of DMSO wells. GFP response vs DMSO, % at 10 µM. actives 0.34% (n = 320,000);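 active means GFP response vs DMSO above a set limit, about the screen mean plus 3 SD, cut at about 150% in these data; inconclusive means under 70 cell events counted for the yeast strain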
# * marks the source's active call; other numbers are inactive results; u = inconclusive; x = no result given; [ ] = dose if it differs, or a comment.
SMILES,MEP2-GFP yeast,AGP1-GFP MLPCN,CIT2 TOR yeast,RPL19A TOR yeast,LAP4 TOR yeast
CC1(C)CC(=O)c2sc(N3CCCCC3)nc2C1,218*[may fluoresce violet],53,u,71,101
O=C1CSC(c2cn(-c3ccccc3)nc2-c2ccc3c(c2)OCCO3)N1CCN1CCOCC1 (stereo unspecified),351*[may fluoresce violet],28,u,37*[may fluoresce violet],95
CCN(CC)C(=O)c1ccc2c3c(cccc13)C(=O)N(CCc1ccc(OC)c(OC)c1)C2=O,177*,98,103,104,119
O=S1(=O)N=C2CCCN2C(c2ccc(F)cc2)N1 (stereo unspecified),106,105,96,102,101
COc1ccc(N=N/C(=C\O)C(=O)c2cccs2)cc1,93,78,74,96,109
Cc1ccc(S(=O)(=O)N2CCC(C(=O)Nc3cc(C(F)(F)F)ccc3N3CCOCC3)CC2)cc1C,99,97,87,90,100
CCn1c(SCC(=O)Nc2ccccc2OC)nc(O)cc1=O,98,113,99,98,112
CN(C)c1ccc(-n2cccc2/C=C/[N+](=O)[O-])cc1,99,96,90,92,155*
O=C1C2C3C=CC(C4CC34)C2C(=O)N1/N=C/c1ccc(-c2ccc([N+](=O)[O-])cc2)o1 (stereo unspecified),101,99,101,102,89
CCCCCCOc1ccc(NC(=O)CC2C(=O)N(CC)C(=S)N2Cc2ccco2)cc1 (stereo unspecified),98,91,93,99,92
C#CCOCCOCCOCCNc1nc(N2CCN(C(=O)CCCCCCCCCCNC(=O)Cn3cc(C[C@@H](C)O)nn3)CC2)nc(N2CCN(C(=O)CCCCCCCCCCNC(=O)[C@H](CCCCN)n3cc(C[C@@H](C)CC)nn3)CC2)n1,88,86,96,80,129
COc1ccc2nc(Cl)cc(Cl)c2c1,97,100,96,94,99
CC(C(=O)Nc1ncc([N+](=O)[O-])s1)N1C(=O)c2ccccc2S1(=O)=O (stereo unspecified),91,106,90,90,99
CCc1nnc(NC(=O)c2ccc(S(=O)(=O)N(CC)Cc3ccccc3)cc2)o1,104,99,107,96,141
CC[n+]1ccccc1/C=C1\Sc2ccc(C)cc2N1C,110,85,98,100,90
CCC(C)[C@H](NC(=O)N1CC(=O)Nc2ccccc21)C(=O)N[C@@H](C(=O)O)c1ccccc1 (stereo partly specified),145,u,u,25*[may fluoresce violet],77
Cc1cc(SCc2ccccc2)nc(=O)[nH]1,204*[may fluoresce violet],21,u,65,86
Cc1oc2c(c(=O)c1C)C(=O)CC(c1ccccc1)C2 (stereo unspecified),93,103,101,96,90
CN(C)CCNC(=O)c1coc(=O)c(Br)c1,532*[may fluoresce violet],u,u,17*[may fluoresce violet],106
Cc1ccc2nc(/C(C#N)=C/c3ccccc3C(=O)O)[nH]c2c1,105,104,109,103,96
O=C1OC[C@H](Cc2ccc3c(c2)OCO3)/C1=C\c1ccc2c(c1)OCO2,339*[may fluoresce violet],u,u,14*[may fluoresce violet],104
O=[N+]([O-])c1cc(C(F)(F)F)ccc1NCCc1ccccn1,86,76,79,63,219*
O=S(=O)(Nc1c(O)ccc2ccccc12)c1ccccc1,237*[may fluoresce violet],u,u,42*[may fluoresce violet],94
CC(Oc1ccc2c3c(c(=O)oc2c1)CCC3)C(=O)NCCN1CCOCC1 (stereo unspecified),111,108,102,104,101
C#CCOCCOCCOCCNc1nc(N2CCN(C(=O)CCCCCCCCCCNC(=O)[C@H]([C@@H](C)CC)n3cc(CCCCN=C(N)N)nn3)CC2)nc(N2CCN(C(=O)CCCCCCCCCCNC(=O)[C@H](CCCCN)n3cc(C[C@@H](C)CC)nn3)CC2)n1,102,96,102,74,187*
CCN(CC)CCN(CC(=O)N(C1CCCCC1)C1CCCCC1)C(=O)c1ccco1,226*[may fluoresce violet],18,u,77,72
CC(Oc1ccc(Cl)cc1Cl)C(=O)NC1=NN(c2ccccc2)C(=O)C1 (stereo unspecified),102,86,87,75,157*
COc1ccc(-c2cc3c(=O)n(CC(=O)Nc4ccc(Cl)cc4)ncn3n2)cc1,103,22,103,84,94
